These results are taken from PubChem BioAssay (NCATS).

Values joined by “and” are separate entries in the source; they are usually repeats but may differ in a detail not shown here. Equal values may be shown once. Inconclusive results are not listed. Active and inactive are the calls of the source. Unless noted, the call rests on the fitted dose curve; in most records, active means well fitted curve in the direction sought with a large enough effect; inconclusive means small, poorly fitted or top-dose-only effect, or another doubt; inactive means no such curve, though single readings can be large; an effect the other way counts as inactive or inconclusive.

Experiment [1] addresses Glucocorticoid receptor (Homo sapiens) (UniProt P04150). Description: GR-GFP Redistribution (AID 450;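 active means compounds whose dose series gives a full or clear partial fitted curve of increased nuclear translocation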; further: potency means the concentration at half of the fitted maximal effect). Conditions: U2OS GR-GFP nuclear translocation, laser cytometry, 2 h.
For experiment [2] the target is unchanged. Description: GR-EFC Redistribution (AID 451; calls by dose curve; further: potency means the concentration at half of the fitted maximal effect). To be noted: CHO-K1 GR-EFC translocation, beta-gal luminescence, 2 h. Put shortly:
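Translocation of GR-ED fusion to nuclear EA restores b-gal, read by luminescence after 1 h room-temperature detection. Engineered CHO-K1 biosensor cells, 1,000/well, exposed 2 h at 37 C to titrations up to 46 uM final.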

Experiment [3] deals with Mitogen-activated protein kinase 10 (Mus musculus) (UniProt Q61831). In words: JNK3 AlphaScreen Assay (AID 530; active means well fitted curve in either direction with a large enough effect, not every such curve was filed as active;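 further: kinase came from lysate of stimulated human HepG2 cells; signal reports phosphorylation of biotinylated GST-cJun 1-79 at Ser73 with 10 µM ATP; on the % scale 0 is the no-effect control and ±100 the full control effect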). To be noted: JNK3 lysate, c-Jun phosphorylation; series mostly up to 57.1 µM. Put shortly:
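Kinase buffer: 20 mM Tris-HCl pH 7.6, 10 mM MgCl2, 1 mM DTT, 0.1 mM Na3VO4, 0.01% Tween-20; ATP 10 uM. Substrate biotin-GST-cJun(1-79), enzyme from activated HepG2 lysates. Detection by Ser73 phospho-antibody AlphaScreen.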
A general note: In Alpha technology, singlet oxygen from a donor bead excites a nearby acceptor bead.

Experiment [4] deals with 3',5'-cyclic-AMP phosphodiesterase 4B (Homo sapiens) (UniProt Q07343). Description: qHTS Assay for Inhibitors of PDE-IV (AID 607; active means well fitted activation curve with a large enough effect in the main read-out, with a control signal flat, not every such curve was filed as active; further: % of control where 0% means no effect). Conditions: HEK293 ACTOne CNG channel cells, membrane potential fluorescence; series mostly up to 22.9 µM. The method, boiled down: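 The readout is membrane depolarisation from a cAMP-sensing CNG channel, detected with a potential dye at ex 535/em 590. Cells were HEK293-derived (endogenous PDE-IV) at 1000 cells/well, titrated up to 22.9 uM final.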
(In general: In qHTS, concentration-response curves come from the screen itself.)

The nature of experiment [5]: qHTS Assay for Lipid Storage Modulators (AID 1519; calls by dose curve). Conditions: Drosophila S3 cells, BODIPY lipid droplet/cell ratio, laser cytometry, cells loaded with oleic acid; for activity change, negative = inhibition: at 57.5 µM (top of the series). The method, boiled down:
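Cells seeded at 5,000 per well were treated with compounds over a concentration series and loaded with oleic acid (400 uM, as added). Lipid droplet fluorescence (488 nm excitation, 500-530 nm channel) was read by laser-scanning cytometry and normalized to 20 uM Triacsin C.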

In experiment [6] the target is DNA dC->dU-editing enzyme APOBEC-3G (Homo sapiens) (UniProt Q9HC16). In words: qHTS for inhibitors of Vif-A3G interactions: Validation (AID 588379). Further: 0% is about no effect. Conditions: Vif-A3G protein interaction assay; series mostly up to 46.1 µM. Put shortly:
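Yellow fluorescence (Ex 488, Em 500-530) of Vif-coexpressing HeLa A3G-eYFP cells, scanned by Acumen cytometer, reports blocked A3G degradation. Cells plated at 700/well overnight at 37 deg C before compound addition, then a further overnight compound incubation at 37 deg C.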

Experiment [7] deals with Zika virus NS2B-NS3 protease. In words: Primary screen GU AMC qHTS for Zika virus inhibitors (AID 1347154).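 Further: 0% = no-inhibitor control and -100% = no-enzyme control; nearly all actives have a fitted effect of over 70% in size.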 Conditions: Zika NS2B-NS3 unlinked protease, AMC fluorogenic substrate; series mostly up to 54.1 µM. The method, boiled down: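 Fluorogenic AMC-substrate cleavage by noncovalent NS2B-NS3 protease complex (25 nM, pH 8.0 Tris buffer with Tween 20) followed for 15 minutes at room temperature (~20% conversion). Percent inhibition from ex340/em450 signal change, fitted by 4-parameter Hill equation.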

A short description of experiment [8]: Primary qHTS for small molecule stabilizers of the endoplasmic reticulum resident proteome: Secreted ER Calcium Modulated Protein (SERCaMP) assay (AID 1508630). Further: on the % scale 0 is the no-effect control and ±100 the full control effect. To be noted: SH-SY5Y GLuc-SERCaMP (Gaussia luciferase released on ER calcium loss) secretion, thapsigargin, luminescence; series mostly up to 38.4 µM. Put shortly: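 The SH-SY5Y reporter protocol was run at 3 concentrations up to 38.3 uM (primary) or 11 concentrations (follow-up): 16 h compound, 100 nM thapsigargin for 4 h, then extracellular luciferase luminescence.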

In experiment [9] the target is Cytochrome P450 2D6 (Homo sapiens) (UniProt P10635). Description: qHTS Assay for Inhibitors and Substrates of Cytochrome P450 2D6 (AID 891). Further: nearly all actives have a fitted effect of over 60% in size. Further: potency means the concentration at half of the fitted maximal effect. Conditions: recombinant CYP2D6, luciferin-ME EGE luminescence; series mostly up to 57.1 µM. The method, boiled down: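 Luminescent read-out of luciferin formed by 5 nM human CYP2D6 demethylating 30 uM Luciferin-ME EGE (Km level) over 60 min at room temperature after NADPH regeneration addition. Data normalized to full inhibition by 1.43 uM quinidine.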

Experiment [10] has as its target Cytochrome P450 2C19 (Homo sapiens) (UniProt P33261). In words: qHTS Assay for Inhibitors and Substrates of Cytochrome P450 2C19 (AID 899). Further: nearly all actives have a fitted effect of over 60% in size. Further: potency means the concentration at half of the fitted maximal effect. Conditions: recombinant CYP2C19, luciferin-H EGE luminescence; series mostly up to 57.1 µM. Put shortly:
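5nM enzyme + 10uM Luciferin-H EGE (=KM), 50mM KPO4; cpd pin-transferred, 10 min 37C; NADPH regen, 60 min 37C; stopped w/ luciferin detection reagent, 20 min; luminescence. Normalized to 57uM ketoconazole (AC100).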

Experiment [11] in a line: AP1 Signaling Pathway (AID 357; active means well fitted curve in either direction with a large enough effect, not every such curve was filed as active;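 further: ME-180 reporter cells stimulated with EGF at its EC50 level; on the % scale 0 is the no-effect control and ±100 the full control effect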). Conditions: ME-180 AP-1-bla reporter, EGF-induced, beta-lactamase ratio, 5 h; at 38 µM (top of the series). Put shortly: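 AP-1-bla ME-180 cells, Opti-MEM + 0.5% dialyzed FBS, plated overnight 37 °C. Cpd titration + EC50 EGF, 5 h 37 °C. CCF4 2.5 h RT; ex 405, em 460/530 ratio → %activity, AC50.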
For experiment [12], the target named is Cytochrome P450 1A2 (Homo sapiens) (UniProt P05177). Description: p450-cyp1a2 (AID 410; calls by dose curve; further: potency means the concentration at half of the fitted maximal effect). Conditions: recombinant CYP1A2, luciferin-ME demethylation, luminescence; series mostly up to 57 µM. Put shortly: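 Read-out is luminescence from luciferin produced by CYP1A2 demethylation of Luciferin-ME (100uM, at Km). Detection reagent stopped the 60 min NADPH-dependent reaction; signals were normalized to 57 uM furafylline.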

Experiment [13] in a line: NFAT Signaling Pathway (AID 444; active means well fitted curve in either direction with a large enough effect, not every such curve was filed as active;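 further: carbachol stimulus at about its EC50 of 1 µM final; on the % scale 0 is the no-effect control and ±100 the full control effect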). Conditions: Jurkat NFAT-bla M1, carbachol, beta-lactamase ratio, 5 h; at 38 µM (top of the series). The method, boiled down: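 Read-out: CCF4 FRET ratio (460 nm/530 nm) after 1 h RT dye loading, used for %activity and AC50 from titration series. Cells: Jurkat NFAT-β-lactamase/M1 line, treated with compound plus 1 uM carbachol for 5 h, 37 °C.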

Experiment [14] deals with Guanine nucleotide-binding protein G(i) subunit alpha-1 (Homo sapiens) (UniProt P63096). Description: qHTS Assay for Inhibitors of RGS12 GoLoco Motif Activity (Green Fluorophore) (AID 879).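 Further: 0% = labeled peptide with Gαi1 and full inhibition = labeled peptide alone without protein; negative values mean loss of peptide binding seen as reduced polarization.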 Conditions: Galphai1/FITC-RGS12 GoLoco peptide, fluorescence polarization; series mostly up to 57.1 µM. The method, boiled down: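 A drop in FITC polarization marked displacement of the FITC-tagged RGS12 GoLoco peptide (10 nM) from Gαi1 (50 nM). Compounds were incubated 10 min at room temperature in Tris pH 7.5 buffer containing 150 mM NaCl, 0.1 mM GDP and 0.05% NP40; unlabeled peptide titration served as control.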

Experiment [15] addresses Cytochrome P450 2C9 (Homo sapiens) (UniProt P11712). In words: qHTS Assay for Inhibitors and Substrates of Cytochrome P450 2C9 (AID 883). Further: nearly all actives have a fitted effect of over 60% in size. Further: potency means the concentration at half of the fitted maximal effect. Conditions: recombinant CYP2C9, luciferin-H luminescence, 60 min; series mostly up to 57.1 µM. The method, boiled down:
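Inhibition of CYP2C9 is scored as loss of luminescence, with 57uM sulphaphenazole defining 100% inhibition. Substrate Luciferin-H is used at 100uM, equal to its KM; enzyme at 10nM in 25mM KPO4, 60 min at 37C with NADPH regeneration.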

Experiment [16] has as its target Cytochrome P450 3A4 (Homo sapiens) (UniProt P08684). In words: qHTS Assay for Inhibitors and Substrates of Cytochrome P450 3A4 (AID 884). Further: potency means the concentration at half of the fitted maximal effect; nearly all actives have a fitted effect of over 50% in size. To be noted: recombinant CYP3A4, Luciferin-PPXE luminescence; series mostly up to 57.1 µM. The method, boiled down:
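Luminescent readout of luciferin produced by CYP3A4 (20 nM) dealkylation of Luciferin-PPXE, 25 uM (its KM). NADPH-driven reaction ran 60 min at RT after 10 min compound preincubation; data scaled to 57 uM ketoconazole as 100% inhibition.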

For experiment [17] the target is unchanged. In words: qHTS Assay for Activators of Cytochrome P450 3A4 (AID 885). Further: nearly all actives have a fitted effect of over 65% in size. To be noted: recombinant CYP3A4, Luciferin-PPXE luminescence, 60 min; series mostly up to 57.1 µM. Put shortly:
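Activators are scored by enhanced luminescence from CYP3A4 conversion of luciferin-PPXE (25uM, equal to KM) to luciferin, after 60 min at RT with an NADPH-regenerating system.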

For experiment [18], the target named is Pyruvate kinase (Leishmania mexicana) (UniProt Q27686). In words: qHTS Validation Assay for Inhibitors of Leishmania Mexicana Pyruvate Kinase (AID 945).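 Further: 0% = DMSO only neutral control wells.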 To be noted: purified L. mexicana pyruvate kinase, enzyme activity, E451W mutant enzyme; series mostly up to 57.5 µM. Put shortly:
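Pyruvate kinase activity of E451W LmPYK (0.2 nM) was followed as ATP output after 1 h at room temperature with 0.5 mM PEP and 0.1 mM ADP, detected by PKLight luminescence.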

A short description of experiment [19]: Stat Signaling Pathway (AID 446; active means well fitted curve in either direction with a large enough effect, not every such curve was filed as active). To be noted: ME-180 (cervical carcinoma) SIE beta-lactamase reporter, IL-6 stimulated, 5 h; at 38 µM (top of the series). The method, boiled down:
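Emission at 460 and 530 nm (excitation 405 nm) reports SIE-controlled beta-lactamase in ME-180 cells. Cells received compound with 40 pM IL-6 for 5 hrs at 37 C; data scaled between 300 pM IL-6 and 125 nM JAK-inhibitor controls.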

Setting [20] is: measured here: cell count channel max response.
Where [21] appears, read: measured here: lipid channel max response.

Chain of DNA dC->dU-editing enzyme APOBEC-3G (Homo sapiens) (Q9HC16 whole entry, looked up): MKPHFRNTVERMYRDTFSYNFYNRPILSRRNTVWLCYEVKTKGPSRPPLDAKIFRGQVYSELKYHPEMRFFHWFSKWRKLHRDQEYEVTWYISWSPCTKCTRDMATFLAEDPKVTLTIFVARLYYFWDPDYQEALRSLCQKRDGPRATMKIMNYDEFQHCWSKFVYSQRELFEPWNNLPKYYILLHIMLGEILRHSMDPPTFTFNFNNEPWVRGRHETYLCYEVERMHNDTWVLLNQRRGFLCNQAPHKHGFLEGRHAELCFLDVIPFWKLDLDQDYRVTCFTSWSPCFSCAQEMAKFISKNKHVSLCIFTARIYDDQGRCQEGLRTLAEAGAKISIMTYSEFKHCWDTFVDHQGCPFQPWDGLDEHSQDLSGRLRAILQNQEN
Chain of Glucocorticoid receptor (Homo sapiens) (P04150 whole entry, looked up): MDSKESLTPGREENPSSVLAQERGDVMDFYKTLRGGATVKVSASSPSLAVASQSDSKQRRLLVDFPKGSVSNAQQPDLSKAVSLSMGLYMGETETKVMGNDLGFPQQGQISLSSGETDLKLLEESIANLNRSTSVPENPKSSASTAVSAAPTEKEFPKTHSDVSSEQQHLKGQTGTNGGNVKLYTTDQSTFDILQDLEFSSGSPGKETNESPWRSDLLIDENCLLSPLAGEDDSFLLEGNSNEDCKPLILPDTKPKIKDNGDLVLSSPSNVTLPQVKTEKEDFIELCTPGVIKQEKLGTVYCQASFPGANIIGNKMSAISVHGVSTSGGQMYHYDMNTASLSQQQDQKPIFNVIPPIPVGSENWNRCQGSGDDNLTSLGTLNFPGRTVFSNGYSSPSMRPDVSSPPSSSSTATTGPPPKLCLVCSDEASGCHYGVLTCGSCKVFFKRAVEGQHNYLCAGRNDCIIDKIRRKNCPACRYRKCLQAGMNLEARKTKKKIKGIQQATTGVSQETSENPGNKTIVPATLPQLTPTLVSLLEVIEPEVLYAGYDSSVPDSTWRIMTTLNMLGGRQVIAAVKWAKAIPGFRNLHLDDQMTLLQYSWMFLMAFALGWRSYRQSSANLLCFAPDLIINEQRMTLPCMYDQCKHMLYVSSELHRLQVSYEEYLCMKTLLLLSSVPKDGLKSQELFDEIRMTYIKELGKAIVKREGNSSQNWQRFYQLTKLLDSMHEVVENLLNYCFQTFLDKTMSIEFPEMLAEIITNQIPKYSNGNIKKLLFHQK
Chain of 3',5'-cyclic-AMP phosphodiesterase 4B (Homo sapiens) (Q07343 whole entry, looked up): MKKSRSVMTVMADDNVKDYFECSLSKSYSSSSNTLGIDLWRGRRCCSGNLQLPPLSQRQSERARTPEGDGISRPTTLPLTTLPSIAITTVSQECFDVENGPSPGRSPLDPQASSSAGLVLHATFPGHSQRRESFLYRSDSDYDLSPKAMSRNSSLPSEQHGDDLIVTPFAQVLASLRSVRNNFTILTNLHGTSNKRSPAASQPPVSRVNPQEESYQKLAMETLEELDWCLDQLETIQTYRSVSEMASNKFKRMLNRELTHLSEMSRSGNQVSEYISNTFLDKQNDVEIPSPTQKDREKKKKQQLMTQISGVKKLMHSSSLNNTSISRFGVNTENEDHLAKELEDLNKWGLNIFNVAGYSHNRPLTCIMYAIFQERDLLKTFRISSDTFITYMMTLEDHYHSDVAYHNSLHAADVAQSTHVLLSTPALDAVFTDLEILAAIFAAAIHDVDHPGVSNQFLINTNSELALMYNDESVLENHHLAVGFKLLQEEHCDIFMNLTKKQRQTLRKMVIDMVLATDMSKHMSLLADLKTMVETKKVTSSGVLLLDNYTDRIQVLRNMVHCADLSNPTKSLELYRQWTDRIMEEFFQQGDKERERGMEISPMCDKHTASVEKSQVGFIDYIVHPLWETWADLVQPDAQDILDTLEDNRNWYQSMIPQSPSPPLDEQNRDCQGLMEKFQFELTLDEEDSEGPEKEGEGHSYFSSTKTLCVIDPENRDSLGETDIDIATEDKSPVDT
Chain of Guanine nucleotide-binding protein G(i) subunit alpha-1 (Homo sapiens) (P63096 whole entry, looked up): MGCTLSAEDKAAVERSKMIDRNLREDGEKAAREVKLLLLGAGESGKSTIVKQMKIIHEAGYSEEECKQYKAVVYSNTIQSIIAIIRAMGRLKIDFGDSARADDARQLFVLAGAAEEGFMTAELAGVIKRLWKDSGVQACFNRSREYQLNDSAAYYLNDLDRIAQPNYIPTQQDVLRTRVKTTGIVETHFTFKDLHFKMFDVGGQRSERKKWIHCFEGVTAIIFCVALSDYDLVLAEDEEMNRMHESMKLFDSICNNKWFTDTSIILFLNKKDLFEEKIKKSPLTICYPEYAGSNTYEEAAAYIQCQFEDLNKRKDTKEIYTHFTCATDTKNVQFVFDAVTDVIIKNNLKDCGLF
Chain of Pyruvate kinase (Leishmania mexicana) (Q27686 2-499 E452W): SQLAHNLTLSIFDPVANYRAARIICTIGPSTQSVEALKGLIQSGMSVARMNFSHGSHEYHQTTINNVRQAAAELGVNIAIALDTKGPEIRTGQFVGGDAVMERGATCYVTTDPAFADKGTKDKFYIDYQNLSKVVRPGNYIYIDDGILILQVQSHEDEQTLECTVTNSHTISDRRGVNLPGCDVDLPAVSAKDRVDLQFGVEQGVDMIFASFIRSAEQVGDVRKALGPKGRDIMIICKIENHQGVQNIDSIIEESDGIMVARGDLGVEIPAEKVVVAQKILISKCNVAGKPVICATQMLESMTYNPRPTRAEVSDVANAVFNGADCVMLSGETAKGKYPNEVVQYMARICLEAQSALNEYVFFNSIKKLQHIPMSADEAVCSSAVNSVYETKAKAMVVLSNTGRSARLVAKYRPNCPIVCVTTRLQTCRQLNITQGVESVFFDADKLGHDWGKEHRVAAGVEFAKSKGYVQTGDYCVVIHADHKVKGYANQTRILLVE
Chain of Cytochrome P450 2C9 (Homo sapiens) (P11712 whole entry, looked up): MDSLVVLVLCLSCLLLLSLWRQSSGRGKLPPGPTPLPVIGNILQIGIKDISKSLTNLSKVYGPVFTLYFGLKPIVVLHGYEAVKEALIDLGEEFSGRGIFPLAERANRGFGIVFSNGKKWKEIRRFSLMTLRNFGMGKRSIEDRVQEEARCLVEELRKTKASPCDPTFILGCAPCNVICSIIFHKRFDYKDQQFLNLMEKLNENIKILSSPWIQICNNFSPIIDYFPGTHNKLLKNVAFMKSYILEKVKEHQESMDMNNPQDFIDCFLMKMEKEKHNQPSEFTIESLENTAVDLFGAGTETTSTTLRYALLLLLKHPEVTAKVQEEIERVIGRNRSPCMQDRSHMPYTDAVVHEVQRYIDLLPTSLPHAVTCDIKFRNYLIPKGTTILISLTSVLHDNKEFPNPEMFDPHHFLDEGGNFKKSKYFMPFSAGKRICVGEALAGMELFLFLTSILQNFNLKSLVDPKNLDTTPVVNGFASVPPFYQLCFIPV
Chain of Cytochrome P450 3A4 (Homo sapiens) (P08684 whole entry, looked up): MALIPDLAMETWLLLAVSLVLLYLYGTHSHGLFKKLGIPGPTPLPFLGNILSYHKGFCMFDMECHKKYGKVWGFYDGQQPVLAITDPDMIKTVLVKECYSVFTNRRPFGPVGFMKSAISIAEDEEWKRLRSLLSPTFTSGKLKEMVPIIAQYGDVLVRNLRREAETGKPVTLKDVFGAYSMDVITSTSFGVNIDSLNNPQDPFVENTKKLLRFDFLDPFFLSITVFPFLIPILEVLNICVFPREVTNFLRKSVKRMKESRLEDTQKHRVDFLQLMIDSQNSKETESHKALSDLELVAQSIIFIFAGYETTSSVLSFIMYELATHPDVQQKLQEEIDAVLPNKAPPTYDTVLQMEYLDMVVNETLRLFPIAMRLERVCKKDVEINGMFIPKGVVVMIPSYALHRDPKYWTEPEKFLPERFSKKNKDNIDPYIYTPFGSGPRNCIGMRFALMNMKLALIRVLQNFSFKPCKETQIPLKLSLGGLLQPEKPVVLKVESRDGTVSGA
Chain of Cytochrome P450 1A2 (Homo sapiens) (P05177 whole entry, looked up): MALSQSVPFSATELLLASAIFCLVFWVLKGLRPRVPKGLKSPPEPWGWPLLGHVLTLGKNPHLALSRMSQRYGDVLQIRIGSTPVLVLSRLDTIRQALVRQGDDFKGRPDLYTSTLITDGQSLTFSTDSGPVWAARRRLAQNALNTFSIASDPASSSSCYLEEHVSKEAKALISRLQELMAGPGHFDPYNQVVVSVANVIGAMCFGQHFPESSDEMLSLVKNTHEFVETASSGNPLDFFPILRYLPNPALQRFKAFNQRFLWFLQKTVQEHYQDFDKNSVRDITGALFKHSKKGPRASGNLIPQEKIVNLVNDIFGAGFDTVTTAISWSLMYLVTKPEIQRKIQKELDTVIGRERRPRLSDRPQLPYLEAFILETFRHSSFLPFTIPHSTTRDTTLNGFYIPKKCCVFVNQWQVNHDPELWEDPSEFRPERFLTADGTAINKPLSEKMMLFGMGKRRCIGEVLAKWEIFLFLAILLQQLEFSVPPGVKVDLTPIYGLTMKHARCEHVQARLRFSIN
Chain of Cytochrome P450 2C19 (Homo sapiens) (P33261 whole entry, looked up): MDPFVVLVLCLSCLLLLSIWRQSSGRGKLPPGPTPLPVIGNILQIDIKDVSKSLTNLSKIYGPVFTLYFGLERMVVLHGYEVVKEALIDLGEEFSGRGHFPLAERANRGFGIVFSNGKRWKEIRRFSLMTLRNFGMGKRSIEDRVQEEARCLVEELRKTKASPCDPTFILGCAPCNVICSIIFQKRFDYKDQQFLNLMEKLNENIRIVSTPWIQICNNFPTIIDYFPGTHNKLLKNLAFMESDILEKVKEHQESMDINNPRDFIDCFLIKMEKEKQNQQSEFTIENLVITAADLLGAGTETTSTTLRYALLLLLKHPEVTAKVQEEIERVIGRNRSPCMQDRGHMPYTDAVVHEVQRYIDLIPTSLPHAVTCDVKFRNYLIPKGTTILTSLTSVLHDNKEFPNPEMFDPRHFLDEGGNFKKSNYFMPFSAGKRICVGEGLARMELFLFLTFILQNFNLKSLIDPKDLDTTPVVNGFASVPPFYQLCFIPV

As for `CC(=O)O[C@H]1C[C@H]2CC[C@@H]3[C@H]4C[C@@H]([N+]5(C)CCCCC5)[C@@H](OC(C)=O)[C@]4(C)CC[C@@H]3[C@@]2(C)C[C@@H]1[N+]1(C)CCCCC1`, the Potency in experiment [1] and in experiment [2] was > 46 µM (inactive) throughout. The Potency result in experiment [3], in experiment [4], in experiment [6], in [7] and in experiment [8] was “inactive” each time. For the same molecule, in experiment [5], the activity change, negative = inhibition is -5.08% (inactive). In addition, the max response was -19.7% in [5] (setting [20]) and -24.4% in experiment [5] (setting [21]).

On to `CC1(C)CO[C@H](CC(=O)O)CN1`, for which the Potency in experiment [1] is > 46 µM (inactive); in experiment [2], > 46 µM (inactive); in experiment [9], 0.0063 µM (active); in experiment [10], 5.01 µM (active). Further, the Potency entry in experiment [4], in experiment [6], in experiment [7] and in experiment [8] was “inactive” each time. In addition, in experiment [5], the activity change, negative = inhibition was -3% (inactive). In addition, the max response was -8.35% in experiment [5] (setting [20]) and -12.8% in experiment [5] (setting [21]).

Turning to `N#CC(=C(/N)Sc1ccccc1N)/C(C#N)=C(/N)Sc1ccccc1N`, the activity change, negative = inhibition in [11] is -84.2% (active); in experiment [13], 8.23% (inactive). For the same molecule, the Potency in experiment [12] was 12.6 µM (active) and 31.6 µM (active); in experiment [1], > 46 µM (inactive); in experiment [2], > 46 µM (inactive); in experiment [16], 316 nM (active) and 3.16 µM (active). Moreover, the Potency result in [4], in experiment [15], in experiment [17], in experiment [18], in experiment [7] and in experiment [8] was “inactive” in each case. Besides, the molecule was called inactive in experiment [14].

In the case of `CC[C@H](C)N(C)C(=O)c1cc2ccccc2c(-c2ccccc2Cl)n1`, the figures for the activity change, negative = inhibition in experiment [11] and in experiment [13] were -18% (inactive) and -2.88% (inactive), respectively. Besides, the activity, negative = inhibition in [19] was 8.11% (inactive). The Potency result in experiment [3], in experiment [17], in experiment [9], in experiment [10], in [18] and in [6] was “inactive” each time. For the same molecule, the Potency entry in experiment [7] and in [8] was “inactive” each time. Moreover, in experiment [14], the call was inactive.

Regarding `NC1(C(=O)O)CCC1`, the Potency in [1] and in experiment [2] was > 46 µM (inactive) each time. Moreover, the Potency entry in experiment [3], in experiment [4], in experiment [6], in experiment [7] and in [8] was “inactive” in each case. In addition, in experiment [5], the activity change, negative = inhibition was 3.54% (inactive). Moreover, the max response in experiment [5] (setting [20]) was -18.5%; in experiment [5] (setting [21]) it was -13.7%.

In the case of `CC[C@H](C)C(=O)O[C@H]1CCC=C2C=C[C@H](C)[C@H](CC[C@@H]3C[C@H](O)CC(=O)O3)[C@H]21`, the Potency is 31.6 µM (active) in experiment [12], > 46 µM (inactive) in [1] and > 46 µM (inactive) in experiment [2]. The Potency entry in experiment [3], in [17], in experiment [18], in experiment [6], in experiment [7] and in [8] was “inactive” throughout. The result in experiment [14] was inactive.

Turning to `CCOC(=O)C1=C(C)NC(C)=C(C(=O)OC)[C@H]1c1cccc([N+](=O)[O-])c1`, the activity change, negative = inhibition in experiment [11] is -24.5% (inactive); in experiment [13], -17% (inactive). The Potency in [12] is 15.8 µM (active); in experiment [15] it was 1.58 µM (active) and 158 nM (active); in experiment [10] it was 1.26 µM (active) and 251 nM (active). Further, in [19], the activity, negative = inhibition was 17.9% (inactive). The molecule was classed as inactive in [14]. Besides, the Potency result in experiment [18], in [6], in experiment [7] and in experiment [8] was “inactive” throughout.
